Format in all cases: functional
Assay [1] deals with Plasmodium falciparum. Nature of the assay: GSK_TCMDC: Inhibition of Plasmodium falciparum 3D7 in whole red blood cells, using parasite LDH activity as an index of growth. Test compounds present at 2uM.
Assay [2] deals with Plasmodium falciparum. Nature of the assay: GSK_TCMDC: Inhibition of Plasmodium falciparum Dd2 in whole red blood cells, using parasite LDH activity as an index of growth. Test compounds present at 2uM.
In the next assay the test system is HepG2. The assay can be described thus: GSK_TCMDC: Percent inhibition of human HepG2 cell line. Test compounds present at 10uM.

As for `Cl.O=C(Nc1cccc(Cl)c1Cl)N1CCc2cc3nccc(N4CCN5CCC[C@H]5C4)c3cc21`, the values for the Inhibition in the assay with Plasmodium falciparum [1], with Plasmodium falciparum [2] and with HepG2 were 98%, 100% and 9%, respectively.
As to `COc1ccc(CCNCCCCCCNCCc2ccc(Cl)cc2)c(Cl)c1OC.Cl`, the figures for the Inhibition in the assay with Plasmodium falciparum [1], in the assay on Plasmodium falciparum [2] and in the assay with HepG2 were 100%, 4% and 88%, respectively.
Turning to `O=C(NCCCN1CCCC1=O)c1cnc(N2CCC(Oc3ccccc3)CC2)c(Cl)c1`, the Inhibition stood at 97% in the assay with Plasmodium falciparum [1], 93% with Plasmodium falciparum [2] and 7% with HepG2.
With `O=C(/C=C/c1ccc(Cl)c(Cl)c1)NCCC(CN1CCC(c2c[nH]c3ccccc23)CC1)c1ccccc1` (stereo not given), the Inhibition in the assay on Plasmodium falciparum [1] was found to be 100%; in the assay with Plasmodium falciparum [2] it was 42%; in the assay on HepG2, 84%.
Consider `O=S(=O)(c1c(Cl)cc(Cl)cc1Cl)N1CCCCC(c2ccc(C(F)(F)F)cc2)=N1`, for which the Inhibition in the assay with Plasmodium falciparum [1] is recorded as 98%; with Plasmodium falciparum [2] it was 99%; in the assay with HepG2 it was 6%.
As for `Cc1ccc(Cn2nc(Cl)c(N3CCNCC3)cc2=O)cc1NC(=O)Nc1ccc(-c2ccccc2)cc1.O=C(O)C(F)(F)F`, the figures for the Inhibition with Plasmodium falciparum [1], in the assay with Plasmodium falciparum [2] and in the assay on HepG2 were 98%, 97% and 100%, respectively.
As for `CCOC(=O)c1ccc(-c2cnc(N)c(-c3nc4cccc(C)c4[nH]3)c2)cc1`, the results for the Inhibition with Plasmodium falciparum [1], in the assay with Plasmodium falciparum [2] and with HepG2 were 100%, 79% and 43%, respectively.
Regarding `Cc1ccc2nc(C)cc(NC(=O)Nc3ccc(N(C)C)cc3)c2c1`, the Inhibition is given as 100% with Plasmodium falciparum [1], 41% in the assay with Plasmodium falciparum [2] and 12% in the assay on HepG2.
The corresponding values for `COc1ccc2nccc([C@@H](O)CN3CCC(NCc4ccc5c(c4)NC(=O)CS5)CC3)c2c1.O=C(O)C(=O)O` are 100%, 36% and 0%.
The matching figures for `Cc1ccc2nc3c(cc(C(=O)NCCc4ccccc4)c(=N)n3CCCOC(C)C)c(=O)n2c1`: 96%, 12% and 15%.
On to `CCN(CC)CCN(Cc1ccc(-c2ccc(Cl)cc2)cc1)C(=O)Cn1cc(CN(C)C)c(=O)nc1SCc1ccc(F)cc1`, for which the Inhibition worked out at 99% in the assay with Plasmodium falciparum [1], 99% in the assay with Plasmodium falciparum [2] and 49% in the assay on HepG2.
As to `CCCCN1CCN(c2cc(NS(=O)(=O)c3cccc(C(=O)Nc4ccc(C(F)(F)F)cc4)c3)ccc2OC)CC1.O=C(O)C(F)(F)F`, the figures for the Inhibition in the assay with Plasmodium falciparum [1], in the assay with Plasmodium falciparum [2] and with HepG2 were 99%, 7% and 6%, respectively.
Regarding `O=C(NC1CC1)c1cnc(N2CCC(OCc3ccccc3)CC2)c(Cl)c1.O=C(O)C(F)(F)F`, the values for the Inhibition in the assay on Plasmodium falciparum [1], in the assay with Plasmodium falciparum [2] and in the assay with HepG2 were 90%, 71% and 0%, respectively.
`CC(C)CNCc1cccc(-c2cccc(CNC3CCN(Cc4ccccc4)CC3)c2)c1.O=C(O)C(F)(F)F`: the Inhibition was 100% in the assay with Plasmodium falciparum [1], 99% in the assay with Plasmodium falciparum [2] and 32% in the assay on HepG2.
The matching figures for `CCNc1cc(C(=O)N[C@@H](Cc2ccccc2)[C@H](O)CNC23CCC(CC2)C3)cc(N2CCCCS2(=O)=O)c1.Cl`: 97%, 99% and 22%.
For `COc1ccc(-c2cccc(NC(=O)c3ccc(C#N)cc3)c2)cc1CN1CCN(C)CC1.O=C(O)C(F)(F)F`, the Inhibition in the assay with Plasmodium falciparum [1] came out at 93%; in the assay with Plasmodium falciparum [2] it was 2%; in the assay on HepG2, 24%.
As to `Cc1cccc2nc(-c3ccc(-c4ccc(CNCc5cccc(N)c5)cc4)s3)[nH]c12.O=C(O)C(F)(F)F`, the figures for the Inhibition in the assay on Plasmodium falciparum [1], in the assay on Plasmodium falciparum [2] and in the assay on HepG2 were 100%, 78% and 10%, respectively.
The corresponding values for `CN(C)CCN(C)Cc1ccc(-c2cccc(NC(=O)c3cccc(C#N)c3)c2)cc1.O=C(O)C(F)(F)F` are 94%, 11% and 23%.
The corresponding values for `CCc1ccc(CN2CCC(NC(=O)c3cc(-c4ccc(N(C)C)cc4)cs3)C2)cc1.O=C(O)C(F)(F)F` (stereo not given) are 90%, 7% and 29%.
With `CS(=O)(=O)c1cccc(-c2cnc(N)c3cc(-c4ccc(F)cc4)ccc23)c1`, the Inhibition with Plasmodium falciparum [1] amounted to 91%; in the assay on Plasmodium falciparum [2] it was 33%; in the assay on HepG2 it was 28%.
Consider `CCOC(=O)c1c[nH]c2c(ccc3ccccc32)c1=O`, for which the Inhibition with Plasmodium falciparum [1] is on record as 96%; in the assay with Plasmodium falciparum [2] it was 96%; with HepG2, 0%.
Take `COc1ccc2nccc([C@@H](O)CN3CCC(NCCOc4c(C)cccc4F)CC3)c2c1.O=C(O)C(=O)O`: the Inhibition is listed as 100% in the assay on Plasmodium falciparum [1], 95% in the assay on Plasmodium falciparum [2] and 4% with HepG2.
`C=CCOC(=O)N1CCC(CNCc2ccc(-c3cccc(-c4nc5cccc(C)c5[nH]4)c3)cc2)C1.O=C(O)C(F)(F)F` (stereo not given): the Inhibition in the assay on Plasmodium falciparum [1] amounted to 100%; in the assay with Plasmodium falciparum [2], 99%; with HepG2 it was 25%.
For `CCc1ccc(S(=O)(=O)Nc2cccc(CCN3CCC(N4CCCCC4)CC3)c2)cc1`, the values for the Inhibition in the assay on Plasmodium falciparum [1], with Plasmodium falciparum [2] and with HepG2 were 100%, 20% and 21%, respectively.
Turning to `Cc1cc(NC2CCN(Cc3ccccc3)CC2)nc(NCCCCc2ccccc2)n1`, the figures for the Inhibition in the assay with Plasmodium falciparum [1], in the assay with Plasmodium falciparum [2] and with HepG2 were 100%, 60% and 65%, respectively.
For the molecule `Cc1c(OC(C)C)nc2ccccc2c1C(=O)N[C@H](c1cccc(F)c1)C1CC1`, the results for the Inhibition in the assay on Plasmodium falciparum [1], in the assay on Plasmodium falciparum [2] and in the assay with HepG2 were 83%, 34% and 6%, respectively.
The corresponding values for `CCCCCCn1c(Sc2ccc(C#N)c([N+](=O)[O-])c2)nnc1-c1cccc(Cl)c1` are 96%, 90% and 17%.
Turning to `O=C(Nc1ccc(C(F)(F)F)cc1)c1cccc(S(=O)(=O)NC2CCN(Cc3ccccc3)C2)c1.O=C(O)C(F)(F)F` (stereo not given), the Inhibition in the assay on Plasmodium falciparum [1] is on record as 88%; with Plasmodium falciparum [2], 0%; with HepG2, 39%.
Take `CN1CCN(CC(=O)Nc2cccc(-c3cccc(-c4nc5ccccc5[nH]4)c3)c2)CC1`: the Inhibition is recorded as 90% with Plasmodium falciparum [1], 27% in the assay with Plasmodium falciparum [2] and 11% in the assay with HepG2.
The corresponding values for `COc1cccc(C2CCN(CCN3CCC(NC(=O)c4ccc(-c5ccc(C(F)(F)F)cc5)cc4)CC3)CC2)c1` are 99%, 99% and 46%.
